According to the supplement of paper PMC10849652:
Targets with a hit are over-represented here; the source holds about 7,900 in all. About 0.6% of all pairs of compound and target were hits.

What was measured:
Experiment in all cases: log2 fold change, soluble protein after heating vs DMSO (PISA); higher = thermal stabilisation; K562 cells, 10 uM, 30 min; active = over 0.2 and 3.5 SD of the protein, either way, in both replicates (recomputed)
[1] = compound: COC1=CC=C(C=C1)CN2C=CC3=C2C=C(C=C3)C(=O)NO
Summary of the method: (§1)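 Thermal stability values are relative to control samples and come from duplicates. They are expressed as log2 fold changes. For measurement, K562 cells (2×10^6 cells/mL) received 10 μM compound for 30 min, and aliquots were heated for 3 min over 48°C-58°C, pooled, and extracted at 4°C in PBS with 0.5% NP-40. Soluble protein, the supernatant after 21,000xg for 90 min, was quantified by TMTpro 16plex LC-MS/MS with equalised channel sums.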

filanesib = compound: CON(C)C(=O)N1N=C(c2cc(F)ccc2F)S[C@@]1(CCCN)c1ccccc1 [filanesib]
Summary of the method: as §1

zotarolimus = compound: CO[C@H]1C[C@@H]2CC[C@@H](C)[C@@](O)(O2)C(=O)C(=O)N2CCCC[C@H]2C(=O)O[C@H]([C@H](C)C[C@@H]2CC[C@H](n3cnnn3)[C@H](OC)C2)CC(=O)[C@H](C)/C=C(\C)[C@@H](O)[C@@H](OC)C(=O)[C@H](C)C[C@H](C)/C=C/C=C/C=C/1C [zotarolimus]
Summary of the method: as §1

idasanutlin = compound: COc1cc(C(=O)O)ccc1NC(=O)[C@@H]1N[C@@H](CC(C)(C)C)[C@](C#N)(c2ccc(Cl)cc2F)[C@H]1c1cccc(Cl)c1F [idasanutlin]
Summary of the method: as §1

alisertib = compound: COc1cc(Nc2ncc3c(n2)-c2ccc(Cl)cc2C(c2c(F)cccc2OC)=NC3)ccc1C(=O)O [alisertib]
Summary of the method: as §1

[2] = compound: COc1cc2nc(-c3cc(F)ccc3O)nc(N[C@@H]3CNC[C@H]3C(C)(C)O)c2cc1OC
Summary of the method: as §1

gefitinib = compound: COc1cc2ncnc(Nc3ccc(F)c(Cl)c3)c2cc1OCCCN1CCOCC1 [gefitinib]
Summary of the method: as §1

[3] = compound: COc1cccc2cc(-c3nc([C@H]4CC[C@H](C(=O)O)CC4)n4ncnc(N)c34)[nH]c12
Summary of the method: as §1

lapatinib = compound: CS(=O)(=O)CCNCc1ccc(-c2ccc3ncnc(Nc4ccc(OCc5cccc(F)c5)c(Cl)c4)c3c2)o1 [lapatinib]
Summary of the method: as §1

pictilisib = compound: CS(=O)(=O)N1CCN(Cc2cc3nc(-c4cccc5[nH]ncc45)nc(N4CCOCC4)c3s2)CC1 [pictilisib]
Summary of the method: as §1

[4] = compound: CS(=O)(=O)c1ccc(-c2cnc(N)c(C(=O)Nc3ccccc3)n2)cc1
Summary of the method: as §1

crizotinib = compound: C[C@@H](Oc1cc(-c2cnn(C3CCNCC3)c2)cnc1N)c1c(Cl)ccc(F)c1Cl [crizotinib]
Summary of the method: as §1

[5] = compound: C[C@@H]1COCCN1C2=NC(=NC(=C2)C3(CC3)S(=O)(=O)C)C4=C5C=CNC5=CC=C4
Summary of the method: as §1

[6] = compound: C[C@H](C1=CC=C(C=C1)C(=O)NC2=C3C=CNC3=NC=C2)N
Summary of the method: as §1

duvelisib = compound: C[C@H](Nc1ncnc2nc[nH]c12)c1cc2cccc(Cl)c2c(=O)n1-c1ccccc1 [duvelisib]
Summary of the method: as §1

gandotinib = compound: Cc1cc(Nc2cc(CN3CCOCC3)c3nc(C)c(Cc4ccc(Cl)cc4F)n3n2)n[nH]1 [gandotinib]
Summary of the method: as §1

tozasertib = compound: Cc1cc(Nc2cc(N3CCN(C)CC3)nc(Sc3ccc(NC(=O)C4CC4)cc3)n2)n[nH]1 [tozasertib]
Summary of the method: as §1

[7] = compound: Cc1cc(SCc2sc(-c3ccc(C(F)(F)F)cc3)nc2C)ccc1OCC(=O)O
Summary of the method: as §1

doramapimod = compound: Cc1ccc(-n2nc(C(C)(C)C)cc2NC(=O)Nc2ccc(OCCN3CCOCC3)c3ccccc23)cc1 [doramapimod]
Summary of the method: as §1

ispinesib = compound: Cc1ccc(C(=O)N(CCCN)[C@@H](c2nc3cc(Cl)ccc3c(=O)n2Cc2ccccc2)C(C)C)cc1 [ispinesib]
Summary of the method: as §1

Measured: log2 fold change

MITD1 (UniProt Q8WV92)
Sequence of UniProt Q8WV92 (Q8WV92 whole entry, looked up): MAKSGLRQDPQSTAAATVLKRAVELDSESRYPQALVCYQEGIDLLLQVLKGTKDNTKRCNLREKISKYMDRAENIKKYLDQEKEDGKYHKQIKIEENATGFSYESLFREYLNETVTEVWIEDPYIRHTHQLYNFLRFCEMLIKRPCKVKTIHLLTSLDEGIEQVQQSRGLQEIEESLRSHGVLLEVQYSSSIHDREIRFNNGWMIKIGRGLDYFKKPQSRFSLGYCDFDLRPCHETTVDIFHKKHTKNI
inactive: [1] 0.059 | filanesib 0.004 | zotarolimus -0.068 | idasanutlin -0.058 | alisertib 0.018 | [2] -0.013 | gefitinib -0.018 | [3] 0.063 | lapatinib 0.004 | pictilisib -0.121 | [4] -0.082 | crizotinib -0.271 | [5] -0.055 | [6] 0.133 | duvelisib 0.011 | gandotinib -0.068 | tozasertib -0.075 | [7] -0.147 | doramapimod 0.103 | ispinesib -0.072

NHLRC2 (UniProt Q8NBF2)
Sequence of UniProt Q8NBF2 (Q8NBF2 whole entry, looked up): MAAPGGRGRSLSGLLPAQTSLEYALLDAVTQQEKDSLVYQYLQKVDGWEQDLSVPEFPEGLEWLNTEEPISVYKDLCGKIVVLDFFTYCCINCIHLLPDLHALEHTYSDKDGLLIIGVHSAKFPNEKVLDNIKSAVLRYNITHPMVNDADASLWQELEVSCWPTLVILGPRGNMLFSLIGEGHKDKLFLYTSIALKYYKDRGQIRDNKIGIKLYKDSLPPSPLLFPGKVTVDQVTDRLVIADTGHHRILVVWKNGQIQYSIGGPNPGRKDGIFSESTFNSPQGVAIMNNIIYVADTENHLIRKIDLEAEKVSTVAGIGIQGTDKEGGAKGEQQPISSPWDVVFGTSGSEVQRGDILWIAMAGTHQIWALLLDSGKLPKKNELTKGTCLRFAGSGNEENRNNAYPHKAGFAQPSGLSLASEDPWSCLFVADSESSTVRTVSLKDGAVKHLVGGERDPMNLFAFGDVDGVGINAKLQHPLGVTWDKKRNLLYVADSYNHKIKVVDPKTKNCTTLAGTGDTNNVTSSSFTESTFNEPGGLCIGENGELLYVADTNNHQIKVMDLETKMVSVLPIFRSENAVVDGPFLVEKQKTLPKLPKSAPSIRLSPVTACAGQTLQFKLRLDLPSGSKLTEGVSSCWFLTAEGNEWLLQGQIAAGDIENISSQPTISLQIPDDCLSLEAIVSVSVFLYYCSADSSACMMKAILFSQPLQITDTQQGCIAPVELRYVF
inactive: [1] -0.084 | filanesib -0.062 | zotarolimus -0.001 | idasanutlin -0.061 | alisertib 0.1 | [2] 0.061 | gefitinib -0.011 | [3] 0.123 | lapatinib -0.057 | pictilisib 0.062 | [4] 0.1 | crizotinib -0.127 | [5] 0.165 | [6] -0.011 | duvelisib 0.05 | gandotinib -0.158 | tozasertib -0.105 | [7] 0.044 | doramapimod -0.005 | ispinesib -0.198

NOP58 (UniProt Q9Y2X3)
Sequence of UniProt Q9Y2X3 (Q9Y2X3 whole entry, looked up): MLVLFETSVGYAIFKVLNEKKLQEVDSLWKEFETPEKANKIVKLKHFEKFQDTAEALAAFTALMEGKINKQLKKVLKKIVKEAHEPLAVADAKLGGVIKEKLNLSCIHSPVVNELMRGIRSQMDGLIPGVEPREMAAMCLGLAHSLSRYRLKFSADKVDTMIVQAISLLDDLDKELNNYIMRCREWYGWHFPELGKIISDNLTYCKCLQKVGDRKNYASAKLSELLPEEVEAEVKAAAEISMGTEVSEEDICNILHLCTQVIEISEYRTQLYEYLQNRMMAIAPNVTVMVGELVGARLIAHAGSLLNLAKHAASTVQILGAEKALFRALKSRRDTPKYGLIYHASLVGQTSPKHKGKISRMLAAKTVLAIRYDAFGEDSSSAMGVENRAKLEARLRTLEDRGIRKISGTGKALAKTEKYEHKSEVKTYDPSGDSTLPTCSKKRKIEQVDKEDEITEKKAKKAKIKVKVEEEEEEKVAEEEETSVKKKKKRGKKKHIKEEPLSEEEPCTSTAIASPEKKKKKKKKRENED
active: filanesib 0.528
inactive: [1] -0.124 | zotarolimus 0.044 | idasanutlin 0.229 | alisertib -0.035 | [2] -0.096 | gefitinib 0.039 | [3] -0.028 | lapatinib 0.054 | pictilisib 0.049 | [4] 0.006 | crizotinib 0.047 | [5] -0.061 | [6] 0.242 | duvelisib 0.004 | gandotinib 0.121 | tozasertib 0.025 | [7] -0.001 | doramapimod 0.098 | ispinesib 0.103

MT-ATP6 (UniProt P00846)
Sequence of UniProt P00846 (P00846 whole entry, looked up): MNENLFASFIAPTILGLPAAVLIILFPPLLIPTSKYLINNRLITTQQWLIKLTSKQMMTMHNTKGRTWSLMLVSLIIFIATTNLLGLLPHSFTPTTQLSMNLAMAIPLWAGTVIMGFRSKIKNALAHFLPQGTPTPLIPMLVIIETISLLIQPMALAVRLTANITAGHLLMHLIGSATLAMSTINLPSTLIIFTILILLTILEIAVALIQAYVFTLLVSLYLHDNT
inactive: [1] -0.018 | filanesib -0.036 | zotarolimus -0.022 | idasanutlin -0.084 | alisertib -0.05 | [2] 0.133 | gefitinib 0.05 | [3] 0.055 | lapatinib -0.105 | pictilisib 0.208 | [4] 0.041 | crizotinib 0.355 | [5] 0.225 | [6] 0.135 | duvelisib 0.153 | gandotinib 0.143 | tozasertib 0.045 | [7] -0.081 | doramapimod -0.038 | ispinesib 0.076

NDUFA9 (UniProt Q16795)
active: idasanutlin -0.229
inactive: [1] -0.002 | filanesib -0.116 | zotarolimus 0.008 | alisertib -0.04 | [2] -0.008 | gefitinib -0.055 | [3] 0.014 | lapatinib -0.052 | pictilisib -0.024 | [4] 0.007 | crizotinib -0.139 | [5] 0.079 | [6] 0.022 | duvelisib 0.006 | gandotinib -0.115 | tozasertib -0.038 | [7] 0.052 | doramapimod -0.031 | ispinesib -0.122

MRPS15 (UniProt P82914)
active: ispinesib -0.318
inactive: [1] 0.041 | filanesib 0.145 | zotarolimus 0.095 | idasanutlin -0.265 | alisertib -0.024 | [2] 0.016 | gefitinib -0.054 | [3] 0.024 | lapatinib 0.08 | pictilisib -0.13 | [4] 0.09 | crizotinib -0.092 | [5] 0.022 | [6] 0.072 | duvelisib -0.011 | gandotinib -0.053 | tozasertib -0.046 | [7] 0.067 | doramapimod 0.042

MRPS33 (UniProt Q9Y291)
inactive: [1] -0.033 | filanesib 0.002 | zotarolimus 0.043 | idasanutlin -0.167 | alisertib -0.052 | [2] -0.057 | gefitinib 0 | [3] 0.008 | lapatinib 0.036 | pictilisib -0.1 | [4] 0.041 | crizotinib 0.005 | [5] 0.005 | [6] 0.168 | duvelisib -0.034 | gandotinib -0.034 | tozasertib 0.02 | [7] 0.121 | doramapimod 0.034
active: ispinesib -0.485

MRPL34 (UniProt Q9BQ48)
inactive: [1] -0.074 | filanesib 0.081 | zotarolimus 0.072 | idasanutlin 0.029 | alisertib -0.089 | [2] -0.045 | gefitinib -0.105 | [3] -0.164 | lapatinib 0.028 | pictilisib -0.102 | [4] -0.004 | crizotinib -0.045 | [5] 0.077 | [6] 0.179 | duvelisib -0.079 | gandotinib 0.164 | tozasertib -0.002 | [7] 0.051 | doramapimod 0.152 | ispinesib -0.284

NOB1 (UniProt Q9ULX3)
Sequence of UniProt Q9ULX3 (Q9ULX3 whole entry, looked up): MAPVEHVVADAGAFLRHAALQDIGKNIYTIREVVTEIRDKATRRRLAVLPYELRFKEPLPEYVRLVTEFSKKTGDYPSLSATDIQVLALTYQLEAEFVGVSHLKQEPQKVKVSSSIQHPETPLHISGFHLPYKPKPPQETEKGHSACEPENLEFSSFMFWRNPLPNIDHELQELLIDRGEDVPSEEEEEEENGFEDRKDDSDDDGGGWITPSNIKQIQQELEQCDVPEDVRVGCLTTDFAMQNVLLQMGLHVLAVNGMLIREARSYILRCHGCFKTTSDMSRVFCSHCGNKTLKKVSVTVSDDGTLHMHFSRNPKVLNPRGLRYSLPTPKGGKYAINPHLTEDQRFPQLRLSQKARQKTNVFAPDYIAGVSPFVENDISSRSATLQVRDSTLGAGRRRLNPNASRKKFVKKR
inactive: [1] 0.16 | filanesib 0.001 | zotarolimus 0.026 | idasanutlin 0.068 | alisertib -0.14 | [2] 0.044 | gefitinib 0.01 | [3] -0.13 | lapatinib 0.045 | pictilisib -0.042 | [4] 0.012 | crizotinib -0.142 | [5] -0.033 | [6] 0.15 | duvelisib -0.046 | gandotinib 0.019 | tozasertib -0.067 | [7] 0.113 | doramapimod 0 | ispinesib -0.038

MRPS31 (UniProt Q92665)
active: ispinesib -0.28
inactive: [1] 0.016 | filanesib 0.029 | zotarolimus 0.03 | idasanutlin -0.202 | alisertib -0.008 | [2] -0.025 | gefitinib -0.077 | [3] -0.016 | lapatinib 0.054 | pictilisib -0.005 | [4] 0.063 | crizotinib 0.024 | [5] 0.027 | [6] 0.199 | duvelisib 0.005 | gandotinib 0.121 | tozasertib -0.015 | [7] 0.073 | doramapimod 0

MTHFD1 (UniProt P11586)
Sequence of UniProt P11586 (P11586 whole entry, looked up): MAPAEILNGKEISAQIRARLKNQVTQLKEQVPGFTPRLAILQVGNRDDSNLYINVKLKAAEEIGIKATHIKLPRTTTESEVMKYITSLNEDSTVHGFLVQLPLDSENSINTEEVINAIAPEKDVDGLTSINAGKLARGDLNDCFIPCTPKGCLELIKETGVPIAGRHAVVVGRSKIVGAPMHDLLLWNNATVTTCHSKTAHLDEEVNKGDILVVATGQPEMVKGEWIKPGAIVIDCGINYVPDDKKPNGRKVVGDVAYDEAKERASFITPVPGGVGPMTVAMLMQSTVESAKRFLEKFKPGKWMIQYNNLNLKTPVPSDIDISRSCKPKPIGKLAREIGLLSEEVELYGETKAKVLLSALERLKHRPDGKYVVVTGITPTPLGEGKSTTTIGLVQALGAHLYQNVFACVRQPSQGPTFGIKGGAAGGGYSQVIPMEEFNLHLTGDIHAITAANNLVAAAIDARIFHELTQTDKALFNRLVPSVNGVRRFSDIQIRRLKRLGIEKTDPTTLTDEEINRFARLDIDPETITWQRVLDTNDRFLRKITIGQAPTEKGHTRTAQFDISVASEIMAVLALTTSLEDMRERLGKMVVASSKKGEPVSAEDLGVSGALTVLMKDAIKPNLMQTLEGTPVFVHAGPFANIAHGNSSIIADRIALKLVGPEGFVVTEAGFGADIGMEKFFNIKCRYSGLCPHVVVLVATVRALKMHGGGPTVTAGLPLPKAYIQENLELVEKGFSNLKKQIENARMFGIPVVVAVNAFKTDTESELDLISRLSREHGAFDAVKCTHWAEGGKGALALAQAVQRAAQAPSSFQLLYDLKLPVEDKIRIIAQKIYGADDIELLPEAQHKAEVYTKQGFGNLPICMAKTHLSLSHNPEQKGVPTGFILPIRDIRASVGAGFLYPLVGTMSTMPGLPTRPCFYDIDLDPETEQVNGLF
inactive: [1] 0.048 | filanesib -0.07 | zotarolimus 0.04 | idasanutlin -0.036 | alisertib -0.001 | [2] 0.017 | gefitinib 0.055 | [3] -0.015 | lapatinib 0.014 | pictilisib -0.002 | [4] 0.101 | crizotinib -0.15 | [5] 0.107 | [6] -0.003 | duvelisib 0.016 | gandotinib -0.077 | tozasertib -0.054 | [7] 0.054 | doramapimod -0.053 | ispinesib -0.021

NELFB isoform 2 (UniProt Q8WX92)
Sequence of UniProt Q8WX92 (Q8WX92 whole entry, looked up): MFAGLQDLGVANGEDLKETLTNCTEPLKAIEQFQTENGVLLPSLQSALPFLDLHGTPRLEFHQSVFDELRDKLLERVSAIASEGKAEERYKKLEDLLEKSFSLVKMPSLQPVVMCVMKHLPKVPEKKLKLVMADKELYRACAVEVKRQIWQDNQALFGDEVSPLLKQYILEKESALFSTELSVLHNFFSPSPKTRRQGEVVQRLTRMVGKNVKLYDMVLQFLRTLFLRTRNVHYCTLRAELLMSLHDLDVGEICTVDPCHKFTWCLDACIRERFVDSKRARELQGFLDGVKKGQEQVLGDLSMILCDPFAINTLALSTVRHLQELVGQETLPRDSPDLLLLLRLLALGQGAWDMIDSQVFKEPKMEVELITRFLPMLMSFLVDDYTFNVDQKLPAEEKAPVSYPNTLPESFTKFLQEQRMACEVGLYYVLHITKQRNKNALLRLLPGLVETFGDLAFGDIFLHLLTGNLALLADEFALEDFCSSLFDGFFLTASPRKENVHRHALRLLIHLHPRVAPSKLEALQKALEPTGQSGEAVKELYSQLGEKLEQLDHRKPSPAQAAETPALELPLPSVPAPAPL
inactive: [1] 0.01 | filanesib 0.046 | zotarolimus 0.019 | idasanutlin -0.026 | alisertib -0.007 | [2] 0.085 | gefitinib -0.006 | [3] -0.02 | lapatinib -0.029 | pictilisib 0.141 | [4] 0.059 | crizotinib 0.019 | [5] 0.087 | [6] -0.08 | duvelisib 0.088 | gandotinib -0.093 | tozasertib 0.033 | [7] 0.086 | doramapimod -0.087 | ispinesib 0.042

NDUFS7 (UniProt O75251)
Sequence of UniProt O75251 (O75251 whole entry, looked up): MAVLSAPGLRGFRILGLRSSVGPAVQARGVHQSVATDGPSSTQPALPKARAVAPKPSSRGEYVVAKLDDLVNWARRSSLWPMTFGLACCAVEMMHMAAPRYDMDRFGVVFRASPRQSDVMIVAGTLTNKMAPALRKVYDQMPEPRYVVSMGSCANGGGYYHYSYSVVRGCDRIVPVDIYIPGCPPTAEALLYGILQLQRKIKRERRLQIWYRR
inactive: [1] -0.009 | filanesib -0.108 | zotarolimus -0.036 | idasanutlin -0.112 | alisertib 0.039 | [2] -0.106 | gefitinib -0.029 | [3] 0.057 | lapatinib 0.015 | pictilisib 0.047 | [4] 0.013 | crizotinib -0.109 | [5] 0.029 | [6] -0.019 | duvelisib 0.053 | gandotinib -0.108 | tozasertib -0.046 | [7] 0.013 | doramapimod -0.02 | ispinesib -0.114

NUCKS1 (UniProt Q9H1E3)
Sequence of UniProt Q9H1E3 (Q9H1E3 whole entry, looked up): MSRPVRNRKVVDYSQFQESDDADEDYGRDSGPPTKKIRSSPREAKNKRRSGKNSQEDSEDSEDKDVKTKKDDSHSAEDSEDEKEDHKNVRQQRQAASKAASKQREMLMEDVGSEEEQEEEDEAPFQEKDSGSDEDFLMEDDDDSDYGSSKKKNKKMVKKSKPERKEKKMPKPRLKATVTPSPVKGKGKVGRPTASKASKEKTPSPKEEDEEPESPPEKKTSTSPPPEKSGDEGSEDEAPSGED
inactive: [1] -0.035 | filanesib 0.051 | zotarolimus -0.031 | idasanutlin -0.011 | alisertib -0.071 | [2] 0.182 | gefitinib -0.001 | [3] 0.02 | lapatinib -0.064 | pictilisib -0.011 | [4] -0.147 | [5] -0.133 | [6] 0.029 | duvelisib 0.005 | gandotinib 0.001 | tozasertib -0.064 | [7] -0.089 | doramapimod -0.03 | ispinesib 0.168
active: crizotinib 0.274

NECTIN2 (UniProt Q92692)
Sequence of UniProt Q92692 (Q92692 whole entry, looked up): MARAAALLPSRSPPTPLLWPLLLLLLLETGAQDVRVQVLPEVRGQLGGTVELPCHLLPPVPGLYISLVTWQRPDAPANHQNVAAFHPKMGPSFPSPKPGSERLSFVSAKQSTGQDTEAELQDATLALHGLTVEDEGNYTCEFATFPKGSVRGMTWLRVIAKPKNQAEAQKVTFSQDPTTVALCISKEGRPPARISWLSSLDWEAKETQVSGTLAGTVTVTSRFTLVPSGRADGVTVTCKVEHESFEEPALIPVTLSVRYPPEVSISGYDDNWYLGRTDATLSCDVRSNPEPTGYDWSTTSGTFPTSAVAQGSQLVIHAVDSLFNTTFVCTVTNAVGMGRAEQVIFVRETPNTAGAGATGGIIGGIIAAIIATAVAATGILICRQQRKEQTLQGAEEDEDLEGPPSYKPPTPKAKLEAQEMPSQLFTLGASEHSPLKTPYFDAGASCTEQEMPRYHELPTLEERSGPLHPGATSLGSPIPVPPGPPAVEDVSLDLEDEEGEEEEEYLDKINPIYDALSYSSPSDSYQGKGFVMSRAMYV
inactive: [1] -0.028 | filanesib 0.027 | zotarolimus -0.042 | idasanutlin -0.003 | alisertib -0.084 | [2] 0.011 | gefitinib 0.06 | [3] 0.014 | lapatinib -0.01 | pictilisib 0.021 | [4] 0.004 | crizotinib 0.121 | [5] 0.082 | [6] -0.148 | duvelisib 0.062 | gandotinib -0.036 | tozasertib -0.048 | [7] -0.038 | doramapimod 0.015 | ispinesib 0.113

PAAF1 (UniProt Q9BRP4)
inactive: [1] -0.013 | filanesib -0.082 | zotarolimus -0.008 | idasanutlin -0.026 | alisertib -0.062 | [2] 0.026 | gefitinib -0.002 | [3] 0.047 | lapatinib 0.027 | pictilisib 0.048 | [4] -0.003 | crizotinib -0.003 | [5] 0.078 | [6] -0.071 | duvelisib 0 | gandotinib -0.035 | tozasertib -0.042 | [7] 0.018 | doramapimod -0.022 | ispinesib 0.047
